# Results taken from PubChem BioAssay (NCI).
# Values joined by “and” are separate entries in the source; they are usually repeats but may differ in a detail not shown here. Equal values may be shown once. About 83,000 compounds went through this panel and 20% of them were active in at least one assay; those are over-represented in the sample as a whole.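 How to read the values: 0–100, growth inhibition (40 = 60% inhibited); 0, no net growth; -100 to 0, cell death (-40 = 40% of starting cells died; -100 = all dead).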 Values without a mark were called inactive. Active and inactive are the calls of the source. The calls were made as follows: active = growth percent below 10; inactive = the rest.
# Columns and labels:
# Test in all cases: NCI-60 one-dose screen, 48 h (100 = growth as untreated, 0 = no growth, -100 = all killed)
# NCI/ADR-RES ovarian = conditions: 10 µM unless noted
# T-47D breast = system: T-47D breast
# SW-620 colon = system: SW-620 colon
# MCF7 breast = system: MCF7 breast
# HCT-116 colon = system: HCT-116 colon
# HCC-2998 colon = system: HCC-2998 colon
# KM12 colon = system: KM12 colon
# BT-549 breast = system: BT-549 breast
# MDA-MB-435 melanoma = conditions: 10 µM unless noted
smiles,measurement,setting,value
O=C(O)CNCP(=O)(O)O,growth,NCI/ADR-RES ovarian,110%
same,growth,T-47D breast; 10 µM unless noted,111%
same,growth,SW-620 colon; 10 µM unless noted,110%
same,growth,MCF7 breast; 10 µM unless noted,96.2%
same,growth,HCT-116 colon; 10 µM unless noted,103%
same,growth,HCC-2998 colon; 10 µM unless noted,99.2%
same,growth,KM12 colon; 10 µM unless noted,113%
CC(=O)OCC1OC([S-])C(OC(C)=O)C(OC(C)=O)C1OC(C)=O.[Au+].c1ccc(CN2[CH-]N(Cc3ccccc3)C(c3ccccc3)=C2c2ccccc2)cc1,growth,T-47D breast; 4.75 µM,-20.3% (active)
same,growth,T-47D breast; 10 µM,-52.1% (active)
same,growth,BT-549 breast; 4.75 µM,7.95% (active)
same,growth,BT-549 breast; 10 µM,12.6%
same,growth,SW-620 colon; 4.75 µM,-33% (active)
same,growth,SW-620 colon; 10 µM,-17.6% (active)
same,growth,MCF7 breast; 4.75 µM,0.0903% (active)
same,growth,MCF7 breast; 10 µM,-66.1% (active)
same,growth,HCT-116 colon; 4.75 µM,-5.84% (active)
same,growth,HCT-116 colon; 10 µM,-16.6% (active)
same,growth,HCC-2998 colon; 4.75 µM,16.7%
same,growth,HCC-2998 colon; 10 µM,-62.8% (active)
same,growth,KM12 colon; 4.75 µM,6.84% (active)
same,growth,KM12 colon; 10 µM,38%
NC(N)=NC(N)=Nc1ccc(Cl)cc1,growth,NCI/ADR-RES ovarian,113%
same,growth,T-47D breast; 10 µM unless noted,109%
same,growth,BT-549 breast; 10 µM unless noted,104%
same,growth,SW-620 colon; 10 µM unless noted,102%
same,growth,HCT-116 colon; 10 µM unless noted,109%
same,growth,HCC-2998 colon; 10 µM unless noted,107%
same,growth,KM12 colon; 10 µM unless noted,112%
C/C=C(/C)C(=O)O[C@H]1CC[C@@]2(C)[C@@H]3CC[C@H]4[C@]5(O)C[C@H](O)[C@@]6(O)[C@@H](CN7C[C@@H](C)CC[C@H]7[C@@]6(C)O)[C@]5(O)C[C@@]42O[C@@]13O,growth,NCI/ADR-RES ovarian,111%
same,growth,T-47D breast; 10 µM unless noted,118%
same,growth,MDA-MB-435 melanoma,108%
same,growth,SW-620 colon; 10 µM unless noted,111%
same,growth,MCF7 breast; 10 µM unless noted,98.3%
same,growth,HCT-116 colon; 10 µM unless noted,47.5%
same,growth,HCC-2998 colon; 10 µM unless noted,137%
same,growth,KM12 colon; 10 µM unless noted,122%
COc1ccn(C)c(=O)c1C#N,growth,T-47D breast; 10 µM unless noted,81.6%
same,growth,BT-549 breast; 10 µM unless noted,103%
same,growth,MDA-MB-435 melanoma,107%
same,growth,SW-620 colon; 10 µM unless noted,94.1%
same,growth,MCF7 breast; 10 µM unless noted,93%
same,growth,HCT-116 colon; 10 µM unless noted,97%
same,growth,HCC-2998 colon; 10 µM unless noted,101%
same,growth,KM12 colon; 10 µM unless noted,96.6%
CC1=CC(=O)CCC12CCOC2=O (configuration not stated),growth,NCI/ADR-RES ovarian,94.7%
same,growth,BT-549 breast; 10 µM unless noted,90.5%
same,growth,MDA-MB-435 melanoma,95.5%
same,growth,SW-620 colon; 10 µM unless noted,98.6%
same,growth,MCF7 breast; 10 µM unless noted,97.4%
same,growth,HCT-116 colon; 10 µM unless noted,102%
same,growth,HCC-2998 colon; 10 µM unless noted,102%
same,growth,KM12 colon; 10 µM unless noted,104%
CC(C)COC(=O)Cc1ccccc1,growth,NCI/ADR-RES ovarian,110%
same,growth,BT-549 breast; 10 µM unless noted,108%
same,growth,MDA-MB-435 melanoma,106%
same,growth,SW-620 colon; 10 µM unless noted,107%
same,growth,MCF7 breast; 10 µM unless noted,106%
same,growth,HCT-116 colon; 10 µM unless noted,105%
same,growth,HCC-2998 colon; 10 µM unless noted,107%
same,growth,KM12 colon; 10 µM unless noted,105%
[N-]=[N+]=CC(=O)CCC(=O)C=[N+]=[N-],growth,NCI/ADR-RES ovarian,103%
same,growth,T-47D breast; 10 µM unless noted,106%
same,growth,MDA-MB-435 melanoma,113%
same,growth,SW-620 colon; 10 µM unless noted,94.1%
same,growth,HCT-116 colon; 10 µM unless noted,102%
same,growth,HCC-2998 colon; 10 µM unless noted,109%
same,growth,KM12 colon; 10 µM unless noted,121%
CC1(C)N(Nc2ccccc2)C(=O)C2CCCN21 (configuration not stated),growth,T-47D breast; 10 µM unless noted,56.8%
same,growth,BT-549 breast; 10 µM unless noted,13.6%
same,growth,MDA-MB-435 melanoma,12.5%
same,growth,SW-620 colon; 10 µM unless noted,62.5%
same,growth,MCF7 breast; 10 µM unless noted,80.1%
same,growth,HCT-116 colon; 10 µM unless noted,12.1%
same,growth,HCC-2998 colon; 10 µM unless noted,88.1%
same,growth,KM12 colon; 10 µM unless noted,15.7%
CC[C@@H](C)C(=O)O[C@H]1[C@H](O)[C@H]2[C@@H](CN3C[C@@H](C)CC[C@H]3[C@@]2(C)O)[C@@H]2C[C@]34O[C@]5(O)[C@@H](OC(=O)[C@@](C)(O)CC)CC[C@@]3(C)[C@@H]5[C@@H](OC(C)=O)[C@@H](OC(C)=O)[C@H]4[C@@]21O,growth,T-47D breast; 10 µM unless noted,97.3%
same,growth,BT-549 breast; 10 µM unless noted,99.7%
same,growth,MDA-MB-435 melanoma,115%
same,growth,SW-620 colon; 10 µM unless noted,95.2%
same,growth,MCF7 breast; 10 µM unless noted,98.4%
same,growth,HCT-116 colon; 10 µM unless noted,98.1%
same,growth,HCC-2998 colon; 10 µM unless noted,87.9%
same,growth,KM12 colon; 10 µM unless noted,100%
CCCCOC(N)=O,growth,NCI/ADR-RES ovarian,106%
same,growth,T-47D breast; 10 µM unless noted,102%
same,growth,MDA-MB-435 melanoma,110%
same,growth,SW-620 colon; 10 µM unless noted,113%
same,growth,MCF7 breast; 10 µM unless noted,114%
same,growth,HCT-116 colon; 10 µM unless noted,98.4%
same,growth,KM12 colon; 10 µM unless noted,106%
N#Cc1ccc(Cl)cc1,growth,NCI/ADR-RES ovarian,113%
same,growth,T-47D breast; 10 µM unless noted,104%
same,growth,SW-620 colon; 10 µM unless noted,103%
same,growth,MCF7 breast; 10 µM unless noted,103%
same,growth,HCT-116 colon; 10 µM unless noted,114%
same,growth,HCC-2998 colon; 10 µM unless noted,123%
same,growth,KM12 colon; 10 µM unless noted,115%
NC(=O)c1c(Br)c(Br)c(Br)c(Br)c1C(=O)O (tested in a mixture with another compound),growth,NCI/ADR-RES ovarian,103% and 100%
same,growth,BT-549 breast; 10 µM unless noted,104% and 96.8%
same,growth,SW-620 colon; 10 µM unless noted,97.5% and 105%
same,growth,MCF7 breast; 10 µM unless noted,79.5% and 88.8%
same,growth,HCT-116 colon; 10 µM unless noted,97.8% and 105%
same,growth,HCC-2998 colon; 10 µM unless noted,104% and 103%
same,growth,KM12 colon; 10 µM unless noted,103% and 102%
Cc1ccc(NC2=N[C@]34CC(=O)CC[C@]3(C)[C@H]3CC[C@]5(C)C(=O)CC[C@H]5[C@@H]3C[C@@H]4S2)c(C)c1,growth,NCI/ADR-RES ovarian,53.4%
same,growth,T-47D breast; 10 µM unless noted,41.8%
same,growth,BT-549 breast; 10 µM unless noted,2.85% (active)
same,growth,SW-620 colon; 10 µM unless noted,4.35% (active)
same,growth,MCF7 breast; 10 µM unless noted,18.2%
same,growth,HCT-116 colon; 10 µM unless noted,-27.3% (active)
same,growth,HCC-2998 colon; 10 µM unless noted,84.5%
same,growth,KM12 colon; 10 µM unless noted,44.5%
